Hit rate of the full screen: of about 87,000 compounds, about 540 (0.62%) were called active. No rule for the calls is given here. The sample as a whole holds a higher share of actives than the screen did. Measured potencies and affinities stand elsewhere.
assay: inhibitors of MT1-MMP promoter transcription, cell-based, luciferase reporter, luminescence (AID 618); conditions: MT1-MMP promoter luciferase reporter cells;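 also: actives suppress MT1-MMP promoter-driven transcription so potencies describe inhibitors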

Compound | outcome
CC1=C/C(=N\OS(=O)(=O)c2ccccc2)C=CC1=O | inactive
c1ccc(-c2nnc(-c3ccccc3)o2)cc1 | inactive
COC(=O)c1ccccc1NC(=O)c1cc(-c2cccs2)on1 | inactive
CCSC1=C(C#N)C(c2ccc(C)s2)CC(=O)N1 (stereo not given) | inactive
Cc1ccc(C(=O)Nc2cccc(C(=O)N3CCN(C)CC3)c2)cc1 | inactive
NC(=O)c1cc(Cl)cn(-c2ccccc2)c1=O | inactive
O=C(CNC(=O)c1ccco1)NCC(=O)OCc1cccc(Cl)c1 | inactive
O=C(Nc1ccccc1)c1ccc2c(c1)OCCO2 | inactive
Cc1ccc(C)c(C(=O)CSc2nnnn2C(C)C)c1 | inactive
COc1ccc2c(c1OC)C(=O)N(c1ccc3c(c1)CCC3)C2=O | inactive
COc1ccccc1C1/C(=C(/O)c2ccc(Cl)cc2)C(=O)C(=O)N1CCN1CCOCC1 (stereo not given) | inactive
CN1CCN(CCCN2c3ccccc3Sc3ccc(Cl)cc32)CC1 | inactive
O=C1c2ccccc2NC(c2ccc(Cl)cc2Cl)N1Cc1ccccc1 (stereo not given) | inactive
O=C(Cn1cnc2c(nnn2Cc2ccccc2)c1=O)N1CCN(c2ccccc2)CC1 | inactive
Cc1cc(NC(=O)c2ccccc2F)n(-c2nc3ccccc3[nH]2)n1 | inactive
Cc1cc(OC(=O)c2ccco2)c2c(C)cc(=O)oc2c1 | inactive
CC1=C(C(=O)OCc2ccccc2)C(c2ccc3ccccc3c2)NC(=O)N1CCCCCC(=O)O (stereo not given) | inactive
COc1ccc(OCCSc2ncn[nH]2)cc1 | inactive
COc1cc(C(=O)NCCC2=CCCCC2)cc(OC)c1OC | inactive
O=C(CC(=O)Nc1ccccn1)Nc1ccccn1 | inactive
CCCOCCOC(=O)c1[nH]c2c(c1C)C(=O)CC(c1cc(OC)ccc1OC)C2 (stereo not given) | inactive
c1ccc(CCNc2nc3ccccc3s2)cc1 | inactive
Cc1noc(C)c1CSc1nnc2scc(-c3ccc(Cl)cc3)n12 | inactive
COc1cc(OC)cc(-c2cc3nc(C)c(CCC(=O)NC(C)CCc4ccco4)c(C)n3n2)c1 (stereo not given) | inactive

Compound | outcome
O=C(Nc1cnccn1)c1ccncc1 | inactive
C/C=C(/C(=C/C)c1ccc(O)cc1)c1ccc(O)cc1 | inactive
CCOC(=O)N1CCN(C(=O)Cn2cc3c(n2)CCCC3)CC1 | inactive
Cc1nc2cc(C(=O)O)ccc2n1C1CCCCC1 | inactive
Cc1c(C(=O)N2CC(C)OC(C)C2)sc2nc(-c3ccccc3)cn12 (stereo not given) | inactive
CC(=O)NC(c1ccco1)c1ccc2cccnc2c1O (stereo not given) | inactive
CCOc1ccc2nc(-c3ccccc3)[nH]c2c1 | inactive
N#CC1=C(N)Oc2cc3ccccc3cc2C1c1cccnc1 (stereo not given) | inactive
COc1ccc(NC(=O)N2c3ccccc3CC2C)cc1OC (stereo not given) | inactive
O=C(Nc1ccc(N2CCCC2)cc1)c1cccc(F)c1 | active
O=C(Nc1ccccc1C(=O)OCn1nnc2ccccc2c1=O)c1ccco1 | inactive
O=c1c2ccccc2nc2n1CCCCC2 | inactive
COc1cccc(-c2nc3ccccc3s2)c1 | inactive
CCOC(=O)c1[nH]c2c(c1C)C(=O)CC(c1ccco1)C2 (stereo not given) | active
NS(=O)(=O)c1ccc(Nc2nc(-c3ccc4ccccc4c3)cs2)cc1 | inactive
Cc1nc2sc(C(c3cccs3)N3CCN(c4ccccc4)CC3)c(O)n2n1 (stereo not given) | inactive
Cc1nn(C)cc1C1C2=C(CC(C)(C)CC2=O)OC2=C1C(=O)CC(C)(C)C2 | inactive
CC(=O)c1c(C)[nH]c(C(=O)Nc2ccc(C)cn2)c1C | active
O=C(CCC(=O)c1ccc(F)cc1)Nc1cccnc1 | inactive
COc1ccccc1C(=O)N1CCN(c2cccc(Cl)c2)CC1 | inactive
CCN(CC)S(=O)(=O)c1cccc(-c2nc3n(n2)Cc2ccccc2-3)c1 | inactive
Nc1ccc2oc(-c3cccs3)nc2c1 | inactive
CC(C)C(=O)N(Cc1cc2ccccc2[nH]c1=O)C(C)C | inactive
CCOC(=O)CNC(=O)C(CC(C)C)NC(=O)C1CCCCC1 (stereo not given) | inactive

Compound | outcome
CC(=O)NCCOc1cccc(OCCNC(C)=O)c1 | inactive
Cc1ccc(-c2cc(C(=O)N3CCCC3)no2)cc1 | active
CCOC(=O)CNC(=O)c1sc2nc(C)cc(C)c2c1N | inactive
Cn1c(-c2ccc(N)cc2)nc2ccccc21 | inactive
Nc1nonc1C(=O)NCCNCc1cc(Br)ccc1OCc1ccccc1F | active
COc1ccc(S(=O)(=O)Nc2nnc(C(C)(C)C)s2)cc1 | inactive
CC1CC(C)(C)NC(=O)O1 (stereo not given) | inactive
C=CCNC(=O)C1CCN(c2nc(C)cc(-c3ccccc3)n2)CC1 | inactive
COC(=O)c1c(O)c2ccccc2[nH]c1=O | inactive
CNCc1ccc(OCc2ccccc2)c(OC)c1 | inactive
CC(Cc1ccccc1)NC(=O)C1CCCNC1=O (stereo not given) | inactive
COc1ccc(OCc2cccc(C(=O)Nc3cc(C)on3)c2)cc1 | inactive
CCOc1ccc(-c2nnc(-c3cccs3)o2)cc1 | inactive
Cc1ccccc1NS(=O)(=O)c1ccc(N2CCCC2=O)cc1 | inactive
COc1ccc(N2CCN(C(=O)CCNS(=O)(=O)c3cccs3)CC2)cc1 | inactive
O=C(NCCN1CCOCC1)c1ccc(F)cc1 | inactive
CCN1CCN(C(=O)c2ccc(Cl)c(S(=O)(=O)N3CCOCC3)c2)CC1 | inactive
C=COCCn1c(=N)n(CCC)c2ccccc21 | inactive
COc1cccc(C=Nc2ccc3c(c2)OCCO3)c1O | inactive
CCC(=O)N1CCNC(=O)C1CC(=O)Nc1ccc(C)c(Cl)c1 (stereo not given) | inactive
O=C(N/N=C/c1ccc([N+](=O)[O-])s1)c1cccc(Br)c1 | inactive
COc1cc(-c2nc3ccccc3s2)ccc1O | inactive
CCc1ccc2oc(-c3cccc(NC(=O)c4cccnc4)c3)nc2c1 | inactive
O=c1cc(O)c(-c2ccccc2Cl)c(Cl)[nH]1 | inactive

Compound | outcome
Cc1cc(N)n2nc(C)c(-c3ccccc3)c2n1 | inactive
CCOc1ccc(NC(=O)CSc2nnc(Cn3c(=O)sc4ccccc43)n2C)cc1 | inactive
CCOC(=O)N1CCN(C(=O)c2ccccc2-c2ccccc2)CC1 | active
CCc1nn(C(C)C(=O)NCCN2CCN(c3cccc(C)c3C)CC2)c(=O)c2cc3occc3n12 (stereo not given) | inactive
FC(F)C(F)(F)C(F)(F)C(F)(F)c1cc(-c2ccccc2)n[nH]1 | inactive
COc1ccc(-c2nsc3c(N4CCCC4)ncnc23)cc1 | active
Cc1ccc(-n2c(C)cc(/C=c3/sc4nc5ccccc5n4c3=O)c2C)cc1 | inactive
CCCNC(=O)c1ccc(-c2nc3ccccc3s2)s1 | inactive
Cc1cccc(C)c1NC(=O)CSc1nnc(CCCCCNC(=O)OC(C)(C)C)o1 | inactive
COc1ccc2c(c1)Sc1ccccc1N2CCN(C)C | active
Cn1c(SCc2ccon2)nc2ccccc2c1=O | inactive
Cc1ccc2nc(SCC(=O)Nc3cc(C(F)(F)F)ccc3N3CCOCC3)[nH]c2c1 | active
O=C(O)C1C2C=CC(C2)C1C(=O)N1CCc2ccccc21 (stereo not given) | inactive
Cc1cc(NC(=O)CSc2nc3c(sc4ccccc43)c(=O)n2CCc2ccccc2)n[nH]1 | inactive
Cc1cc(N2CC34C=CC(O3)C(C(=O)O)C4C2=O)no1 (stereo not given) | inactive
Oc1ccc(CN2CCc3ccccc3C2)c2cccnc12 | inactive
Nc1ccc2c(c1)-c1ccccc1S(=O)(=O)N2 | inactive
CC(=Nc1ccccc1)C1=C(O)CSC1=O | inactive
CCC(=O)N(Cc1ccc(S(N)(=O)=O)cc1)C1CC(=O)N(c2ccc(OC)cc2)C1=O (stereo not given) | inactive
CCOc1ccc(NC(=O)CCN2CCN(c3ccccc3F)CC2)cc1 | inactive
C=CCn1c(C)cc(C(=O)CSc2nc3ccccc3o2)c1C | inactive
Cn1c(C(=O)N2CCCC(C(=O)NCCc3ccccc3)C2)cc2sccc21 (stereo not given) | inactive
CCOC(=O)c1c(C)[nH]c(C(=O)OCC(=O)N2CCc3ccccc32)c1C | inactive
O=C(NCc1ccncc1)Nc1ccc(Cl)cc1Cl | inactive

Compound | outcome
Cc1cc(C)nc(NC2=NC3CCCCC3N2)n1 (stereo not given) | inactive
O=C(Nc1cccc(O)c1)c1ccccc1 | inactive
CSc1ccccc1NC(=O)c1ccccc1N(C)S(C)(=O)=O | inactive
Brc1ccc(OCc2nc(-c3ccccn3)n[nH]2)cc1 | inactive
COc1ccccc1NC(=O)CSc1nccc(=O)[nH]1 | inactive
CN1C(=O)c2c(sc3c2CC(C)(C)SC3)N2CCN=C12 | inactive
CNC(=O)Nc1ccccc1F | inactive
CCOC(=O)/C(=C/Nc1ccccc1)[N+](=O)[O-] | inactive
COc1ccc(OC)c(NC(=O)Cc2coc3cc(C)cc(C)c23)c1 | inactive
CC1CCN(C(=S)c2ccc3c(c2)OCO3)CC1 | inactive
CCOC(=O)CCn1c(=O)c2c(nc(Br)n2Cc2ccccc2)n(C)c1=O | inactive
CC(=O)N(CCc1ccccc1C)Cc1cc2cc3c(cc2[nH]c1=O)OCO3 | inactive
O=C(/C=C/Nc1cccc([N+](=O)[O-])c1)c1cccs1 | inactive
Clc1ccc(-c2nc3n(n2)Cc2ccccc2-3)cc1 | inactive
O=C(NCCc1ccccc1)C1CC(c2ccccc2O)=NO1 (stereo not given) | inactive
CCOC(=O)CSc1nc(C)c2ccc(C)cc2n1 | inactive
CCCS(=O)(=O)c1nnnn1-c1cccc(OC)c1 | active
CC(C)OC(=O)C(C)Oc1ccc(C(=O)NCCc2ccccc2)cc1 (stereo not given) | inactive
COc1ccccc1-c1cc(C(F)(F)F)nc(S(=O)(=O)CCCC(=O)N2CCCCC2C)n1 (stereo not given) | inactive
c1ccc(-c2nc(-c3ccncc3)no2)cc1 | inactive
CC(CC(=O)O)CC(=O)Nc1ccccc1C(=O)O (stereo not given) | inactive
COc1ccc(-c2noc(CCC(=O)Nc3nc4ccccc4s3)n2)cc1 | inactive
CCn1c(=O)c(=O)n(CC)c2cc(S(=O)(=O)Nc3cccc(OC)c3)ccc21 | inactive
Cc1ccc(-c2cn3nc(C)c(C)nc3n2)cc1 | active

From PubChem BioAssay AID618 (Sanford-Burnham Center for Chemical Genomics, 2007)
